The test system of experiment [1] is DLD1. Kind of experiment: cell viability (CellTiter-Glo) relative to plate median (fraction of plate median); higher = more viable cells. Particulars: 5 µM; treatment time 24 h; reporter: 7TFP. The method, boiled down:
(§1)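 Luminescence, normalised well by well to the plate median, is tabulated as a mean of independent replicates. There were two replicates, run on colorectal cancer lines stably transduced with lentiviral TCF/Wnt firefly luciferase reporters and dosed with library compounds at a final 5 µM for 24 h. Readouts were firefly luciferase or CellTiterGlo on parallel plates.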
A general note: In ATP-based viability assays light output follows the ATP content of the culture.

The subject of a further experiment is HCT116. The experiment is described as above. Particulars: 5 µM; treatment time 24 h; reporter: TCF4/Wnt. In a few lines:
as §1

The test system of experiment [2] is SW480. The description is as above. Particulars: 5 µM; treatment time 24 h; reporter: 7TFP. The method, boiled down: as §1
In experiment [3] the test system is DLD1. Put plainly: TCF/Wnt firefly luciferase reporter signal relative to plate median (fraction of plate median); higher = higher Wnt reporter signal. Conditions: 5 µM; treatment time 24 h; reporter: 7TFP. In a few lines: as §1
A general note: In a reporter assay the amount or activity of a reporter protein is the signal.

Experiment [4] deals with SW480. The experiment is described as above. Particulars: 5 µM; treatment time 24 h; reporter: 7TFP. The method, boiled down:
as §1

± gives the standard deviation of the averaged measurements.

With `CCOC(=O)C1=C[C@]2(CC)CCCN3CCc4c(n1c1ccccc41)[C@@H]32`, the cell viability with DLD1 [1] came out at 0.916 ± 0.016; in the experiment with HCT116 it was 1.01 ± 0.088; with SW480 [2], 0.995 ± 0.0071. The “TCF/Wnt firefly luciferase reporter signal” value in the experiment on DLD1 [3] amounted to 1.02 ± 0.067; in the experiment on SW480 [4], 0.782 ± 0.079.

Consider `Nc1ccc(S(N)(=O)=O)cc1`, for which the figures for the cell viability with DLD1 [1], in the experiment with HCT116 and in the experiment with SW480 [2] were 1.04 ± 0.081, 0.975 ± 0.031 and 1.065 ± 0.0071, respectively. Besides, the “TCF/Wnt firefly luciferase reporter signal” value in the experiment with DLD1 [3] was 1.04; with SW480 [4], 1.02 ± 0.073.

Consider `Cc1ccc(C)c(OCCCC(C)(C)C(=O)O)c1`, for which the cell viability in the experiment on DLD1 [1] is 0.985 ± 0.092; with HCT116, 0.986 ± 0.034; with SW480 [2], 1.01 ± 0.015. The “TCF/Wnt firefly luciferase reporter signal” value was 1.015 ± 0.0071 in the experiment on DLD1 [3] and 1.06 ± 0.05 in the experiment with SW480 [4].

For the compound `Nc1cc(N2CCCCC2)nc(N)[n+]1[O-]`, the values for the cell viability in the experiment on DLD1 [1], in the experiment on HCT116 and with SW480 [2] were 1.01 ± 0.047, 0.972 ± 0.054 and 1 ± 0.04, respectively. The “TCF/Wnt firefly luciferase reporter signal” value was determined as 1.04 ± 0.11 with DLD1 [3] and 0.943 ± 0.062 in the experiment on SW480 [4].

As to `CC(=O)O[C@H]1C[C@@H](OC(C)=O)C(C)(C)C2CC(=O)[C@]3(C)C(CC[C@@]4(C)[C@H](C(=O)O)OC(=O)C5OC543)[C@]21C` (stereo not given in full), the values for the cell viability with DLD1 [1], in the experiment on HCT116 and in the experiment on SW480 [2] were 0.985 ± 0.093, 0.922 ± 0.028 and 1.01 ± 0.032, respectively. In addition, the “TCF/Wnt firefly luciferase reporter signal” value in the experiment on DLD1 [3] was 0.826 ± 0.027; in the experiment on SW480 [4], 0.95 ± 0.21.

In the case of `CC1(C)O[C@@H]2C[C@H]3[C@@H]4C[C@H](F)C5=CC(=O)C=C[C@]5(C)[C@@]4(F)[C@@H](O)C[C@]3(C)[C@]2(C(=O)CO)O1`, the cell viability with DLD1 [1] was 0.955 ± 0.11; with HCT116 it was 1 ± 0.093; with SW480 [2], 0.975 ± 0.05. The “TCF/Wnt firefly luciferase reporter signal” value was 0.974 ± 0.032 with DLD1 [3] and 0.944 ± 0.038 with SW480 [4].

`Cc1nnc(NS(=O)(=O)c2ccc(N)cc2)s1`: the cell viability came out at 1.01 ± 0.016 in the experiment on DLD1 [1], 1.04 ± 0.028 in the experiment with HCT116 and 1.01 ± 0.15 in the experiment on SW480 [2]. Also, the “TCF/Wnt firefly luciferase reporter signal” value was found to be 0.957 ± 0.04 in the experiment on DLD1 [3] and 0.981 ± 0.056 in the experiment with SW480 [4].

In the case of `C[N+](C)(C)C[C@H](O)CC(=O)[O-]`, the cell viability in the experiment with DLD1 [1] stood at 0.964 ± 0.028; in the experiment on HCT116, 0.976 ± 0.022; in the experiment on SW480 [2], 0.965 ± 0.014. Further, the “TCF/Wnt firefly luciferase reporter signal” value was determined as 0.921 ± 0.014 in the experiment with DLD1 [3] and 0.961 ± 0.069 with SW480 [4].

`CC(C)/C(O)=C1/C(=O)O[C@@H](c2ccoc2)[C@]2(C)C(O)[C@@H](O)[C@@]34OC5(C)OC67CC(C)(C(O)[C@]6(O)[C@@H](O)[C@]3(O5)C12)[C@H](CC(=O)O)[C@]74C` (stereo not given in full): the values for the cell viability in the experiment on DLD1 [1], with HCT116 and with SW480 [2] were 0.869 ± 0.11, 0.985 ± 0.05 and 1 ± 0.026, respectively. Further, the “TCF/Wnt firefly luciferase reporter signal” value came to 1.04 ± 0.028 with DLD1 [3] and 1.02 ± 0.042 in the experiment on SW480 [4].

Turning to `C[C@@H]1C/C=C/C=C/C=C/C=C/[C@H](O[C@@H]2O[C@H](C)[C@@H](O)[C@H](N)[C@@H]2O)C[C@@H]2O[C@](O)(C[C@@H](O)C[C@H]3O[C@@H]3/C=C/C(=O)O1)C[C@H](O)[C@H]2C(=O)O`, the cell viability in the experiment with DLD1 [1] turned out to be 1.03 ± 0.08; in the experiment with HCT116 it was 0.915 ± 0.13; in the experiment with SW480 [2], 0.987 ± 0.019. Besides, the figures for the “TCF/Wnt firefly luciferase reporter signal” value in the experiment with DLD1 [3] and in the experiment with SW480 [4] were 0.921 ± 0.033 and 0.962 ± 0.028, respectively.

On to `N[C@H]1Cc2ccc(cc2)C(=O)[C@@H]2C[C@@H](O)CN2C1=O` [cyclo(4-hydroxyprolyl-phenylalanyl)], for which the cell viability came out at 0.951 ± 0.023 with DLD1 [1], 0.907 ± 0.16 in the experiment with HCT116 and 0.956 ± 0.016 with SW480 [2]. Moreover, the results for the “TCF/Wnt firefly luciferase reporter signal” value in the experiment with DLD1 [3] and in the experiment on SW480 [4] were 0.915 ± 0.18 and 1.03 ± 0.028, respectively.

With `O=C1CN2Cc3c(ccc(Cl)c3Cl)N=C2N1`, the cell viability with DLD1 [1] is 1.05 ± 0.081; in the experiment on HCT116, 1.04; with SW480 [2] it was 1 ± 0.011. Also, the “TCF/Wnt firefly luciferase reporter signal” value in the experiment with DLD1 [3] is 1.19 ± 0.092; in the experiment on SW480 [4] it was 0.98 ± 0.13.

In the case of `COCC1=C(C(=O)OC(C)OC(=O)OC(C)C)N2C(=O)[C@@H](NC(=O)/C(=N\OC)c3csc(N)n3)[C@H]2SC1` (stereo not given in full), the cell viability in the experiment on DLD1 [1] turned out to be 1.07 ± 0.085; in the experiment with HCT116, 1.09 ± 0.085; in the experiment on SW480 [2] it was 1.02 ± 0.028. The “TCF/Wnt firefly luciferase reporter signal” value in the experiment with DLD1 [3] turned out to be 1.01 ± 0.061; in the experiment with SW480 [4] it was 0.999 ± 0.059.

For `CC[C@]1(O)C[C@@H]2CN(CCc3c([nH]c4ccccc34)[C@@](C(=O)OC)(c3cc4c(cc3OC)N(C)[C@H]3[C@@](O)(C(=O)OC)[C@H](OC(C)=O)[C@]5(CC)C=CCN6CC[C@]43[C@@H]65)C2)C1`, the cell viability in the experiment on DLD1 [1] is 0.879 ± 0.16; with HCT116 it was 0.477 ± 0.019; in the experiment on SW480 [2], 1.1 ± 0.035. Moreover, the results for the “TCF/Wnt firefly luciferase reporter signal” value in the experiment with DLD1 [3] and with SW480 [4] were 0.803 ± 0.15 and 0.867 ± 0.2, respectively.
